Screening results: PubChem, The Scripps Research Institute Molecular Screening Center
LYPLA2 inh: LYPLA2 (human) inhibition in PME1 counter-screen; O95372; recombinant LYPLA2, FP-Rh probe fluorescence polarization; inhibition, % at 5.9 µM; 0.38% of 320,000 active;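 active means inhibition above the screen-wide mean plus 3 SD, limit set per campaign, cut at about 26% in these data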
PREPL inh: inhibitors of human prolyl oligopeptidase-like enzyme PREPL | Q4J6C6 | recombinant PREPL, fluorescence polarization activity-based probe | inhibition, % at 5.96 µM | 0.68% of 320,000 active | AID 2751; in the data active means inhibition above about 43%
Target sequence (Q4J6C6 whole entry, looked up): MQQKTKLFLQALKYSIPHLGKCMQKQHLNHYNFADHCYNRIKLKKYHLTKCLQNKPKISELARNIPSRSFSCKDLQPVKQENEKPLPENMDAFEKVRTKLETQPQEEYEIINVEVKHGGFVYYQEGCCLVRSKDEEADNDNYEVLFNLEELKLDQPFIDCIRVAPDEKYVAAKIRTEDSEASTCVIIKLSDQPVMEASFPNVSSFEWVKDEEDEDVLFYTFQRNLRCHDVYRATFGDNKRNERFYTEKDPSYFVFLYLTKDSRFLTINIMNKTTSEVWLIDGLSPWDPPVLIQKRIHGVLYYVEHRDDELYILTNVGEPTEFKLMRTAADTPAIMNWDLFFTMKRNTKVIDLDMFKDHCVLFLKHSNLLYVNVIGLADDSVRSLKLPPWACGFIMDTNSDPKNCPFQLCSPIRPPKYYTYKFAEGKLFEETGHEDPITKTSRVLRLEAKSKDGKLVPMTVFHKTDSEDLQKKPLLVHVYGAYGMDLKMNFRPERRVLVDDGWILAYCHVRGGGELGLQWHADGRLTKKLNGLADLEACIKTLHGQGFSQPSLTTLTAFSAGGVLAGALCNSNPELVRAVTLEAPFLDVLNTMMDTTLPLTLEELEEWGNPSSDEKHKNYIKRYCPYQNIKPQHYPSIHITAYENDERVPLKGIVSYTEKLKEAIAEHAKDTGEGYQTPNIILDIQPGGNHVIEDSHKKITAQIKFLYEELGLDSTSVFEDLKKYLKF
PME-1 primary: blocks human protein phosphatase methylesterase 1 | Q9Y570 | recombinant PME-1, FP-Rh probe fluorescence polarization | inhibition, % at 5.9 µM | 0.53% of 320,000 active | AID 2130;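 active means inhibition above the campaign mean of all compounds plus 3 SD, cut at about 26% in these data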;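 further: competitive labeling of PME-1 active site by serine hydrolase directed probe; inhibitors block probe labeling so polarization falls and inhibition rises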
GSTO1 counter: blocks human GSTO1 in RBBP9 counter-screen; recombinant GSTO1, activity-based probe fluorescence polarization; 1.1% of 300,000 active; P78417; inhibition, % at 5.96 µM;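 active means inhibition above the campaign mean inhibition plus 3 SD, cut at about 35% in these data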
LYPLA1 counter: LYPLA1 (human) inhibition in PME1 counter-screen. recombinant LYPLA1, FP-Rh probe fluorescence polarization. inhibition, % at 5.9 µM. 0.16% of 320,000 active. AID 2174. O75608;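 active means inhibition above the mean of all tested compounds plus 3 SD, set per campaign, cut at about 14% in these data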;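 further: inhibitors block serine hydrolase probe labeling of LYPLA1 so polarization falls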
Fam108B inh: blocks mouse Fam108B hydrolase in RBBP9 counter-screen; 0.33% of 300,000 active; inhibition, % at 9.51 µM; recombinant Fam108B, FP-Rh probe fluorescence polarization;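 active means inhibition above the screen mean inhibition plus 3 SD, computed separately per campaign, cut at about 18% in these data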;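 further: inhibitors lower polarization as less probe binds the enzyme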
GSTO1 inh conf: GSTO1 (human) inhibition, confirmation | inhibition, % at 5.96 µM | 54% of 2,400 active | shares compounds with GSTO1 counter | recombinant GSTO1, probe fluorescence polarization | AID 2176;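 active means inhibition above the primary screen's cutoff, its mean inhibition plus 3 SD, cut at about 35% in these data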;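 further: loss of polarization as inhibitors block binding of rhodamine sulfonate ester activity probe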
GSTO1 recomb ABPP: blocks recombinant human glutathione S-transferase omega 1; inhibition, % at 1 µM; 30% of 130 active; shares compounds with GSTO1 counter; recombinant GSTO1, gel ABPP SE-Rh probe fluorescence;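 active means inhibition of the enzyme GSTO1 above about 75%, limit read from the data; inactive means inhibition below that limit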
Hits are given with their value; - = inactive; . = no result shown. In the library only some 1.9% were active in any assay of this set; here they are far more common.

SMILES	LYPLA2 inh	PREPL inh	PME-1 primary	GSTO1 counter	LYPLA1 counter	Fam108B inh	GSTO1 inh conf	others
COc1ccc(OC)c(S(=O)(=O)Nc2ccc(O)c3ccccc23)c1	-	-	-	59.8	-	-	-
CC1(C)CC(=O)C(C=NCCc2ccc(S(N)(=O)=O)cc2)=C(O)C1	-	-	-	40.6	-	-	-
CN(C)c1ccc(O)c2c1CC1CC3C(N(C)C)C(=O)C(C(N)=O)=C(O)[C@@]3(O)C(=O)C1=C2O (stereo not given in full)	-	-	-	48	-	-	-
CC(=O)c1ccc(OCCOc2ccc([N+](=O)[O-])cc2)cc1	-	-	-	-	-	-	.
Cc1ccn2cc(-c3ccc(O)c(O)c3)nc2c1	-	-	-	60.0	-	-	-
Cc1cccc(NC(=O)Cn2nnc(C(=O)Nc3ccc(F)c(Cl)c3)c2N)c1	-	-	-	42.6	-	-	-
CC(OC(=O)Cn1[nH]c(=O)c2ccccc2c1=O)C(=O)Nc1ccc(Cl)cn1 (stereo not given)	-	-	-	.	-	.	.
O=C(NCc1ccccc1)c1c(Cl)nc(Cl)c(Cl)c1Cl	-	-	-	41	-	-	58
O=[N+]([O-])c1ccc(/C=N/n2cnc3ccccc32)s1	-	-	-	55.0	-	-	-
CCOC(=O)/C(=C\C=C\N1CCOCC1)C(C)=O	-	-	-	-	-	-	.
O=C1CCCC2=C1C1(O)C(=O)c3ccccc3C1(O)O2 (stereo not given)	-	-	-	70	-	-	68
O=c1c(-c2ccc([N+](=O)[O-])cc2)coc2c(O)c(O)ccc12	-	-	-	53	-	-	-
Oc1c(CN2CCN(c3ccccc3)CC2)cc(Br)c2cccnc12	-	-	-	38	-	-	-
Cn1c(=O)[nH]c(=O)c2c1nc([N+](=O)[O-])n2Cc1ccccc1	-	-	-	-	-	-	.
Cc1ccc(S(=O)(=O)Nc2ccc(C(=O)NC3CC3)cc2)cc1	-	-	-	-	-	-	.
Cc1ccc(N(NC(=O)C(O)(c2ccccc2)c2ccccc2)C(=O)CCl)cc1	-	-	-	82.3	-	-	92.2
O=C1CCC/C(=N/Nc2ccc(Cl)cc2)C1	-	-	-	40.5	-	-	-
COc1cccc(CNS(=O)(=O)c2ccc3c(c2)oc(=O)n3C)c1	-	-	-	-	-	-	.
CCOC(=O)c1c(CC(C)C)csc1NC(=O)CCl	-	-	-	76.0	-	-	91.6
[O-][n+]1c2c(nn1-c1ccccc1)/C(=N/O)CCC2	-	-	-	-	-	-	.
CC(=O)C(=Nc1ccccc1Cl)NNc1ccc(Cl)cc1	-	-	-	40	-	-	-
O=C(c1ccccc1CCc1ccccc1)N1CCN(c2ccccn2)CC1	-	-	-	-	-	-	.
Cc1ccc(Sc2ccc(NC(=O)CCl)cc2)c(C)c1	-	-	-	78	-	-	89
COCc1nc2ccccc2n1CCc1ccccc1	-	-	-	40	-	-	-
O=C(c1ccco1)N1N=C(c2ccco2)CC1c1ccc(Cl)cc1Cl (stereo not given)	-	-	-	.	-	.	.
SMILES	LYPLA2 inh	PREPL inh	PME-1 primary	GSTO1 counter	LYPLA1 counter	Fam108B inh	GSTO1 inh conf	others
Cc1ccc(C(=O)N/C(=C\c2ccc(-c3ccccc3[N+](=O)[O-])o2)C(=O)NCCN(C)C)cc1	-	-	-	-	-	-	.
O=c1c2cc([N+](=O)[O-])cc([N+](=O)[O-])c2[nH]n1-c1ccccc1	-	-	-	-	-	-	.
C#C[C@]1(O)CCC2C3CCC4=CC(=O)CC[C@@H]4C3CC[C@@]21C (stereo not given in full)	-	-	-	-	-	-	.
O=[N+]([O-])c1ccc(Cl)c(/C=N/n2c(-c3ccncc3)n[nH]c2=S)c1	-	-	-	49.7	-	-	-
Cc1ccc(C(=O)CSc2nnnn2C(C)C)c(C)c1	-	-	-	39.4	-	-	37.5
CCOc1cccc(C(c2c(C)n(C)n(-c3ccccc3)c2=O)c2c(C)n(C)n(-c3ccccc3)c2=O)c1OC	-	-	-	-	-	-	.
O=c1cc(-c2cccc([N+](=O)[O-])c2)[nH][nH]1	-	-	-	38	-	-	-
Cc1ccc(NC(=O)CN(C)C(=O)CCC(=O)N2CCOCC2)cc1	-	-	-	-	-	-	.
O=C(NCc1ccccc1)c1ccc2c(c1)S(=O)(=O)c1cc(Cl)ccc1C2=O	-	-	-	.	-	.	.
CC1(C)CC(=O)C(C=Nc2ccc(O)cc2)=C(O)C1	-	-	-	38.2	-	-	-
Cc1nn(CCC#N)c(NC(=O)c2ccc(Cl)cc2)c1P(=O)(Nc1ccc([N+](=O)[O-])cc1)N1CCOCC1 (stereo not given)	-	-	-	-	-	-	.
COc1ccc(N(C(=O)CCl)C(C(=O)NCCc2ccccc2)c2cccs2)cc1 (stereo not given)	-	-	-	93.3	-	-	97.6	GSTO1 recomb ABPP=94.0
COc1cc2c(cc1OC)CN(CC(=O)Nc1ccc(S(=O)(=O)N(C)C)cc1)CC2	-	-	-	-	-	-	.
COc1ccc(-n2nc(C(=O)NCC(=O)NCCC3=CCCCC3)c3ccccc3c2=O)cc1OC	-	-	-	-	-	-	.
CC(=O)N(C1=C(N)C(=O)c2ccccc2C1=O)c1ccccc1	-	-	-	59	-	-	-
CCCN(CC(=O)Nc1ccccc1OC)C(=O)CCC(=O)c1ccc(Cl)s1	-	-	-	.	-	.	.
C[C@H](CO)N1C[C@H](C)[C@@H](CN(C)C(=O)Nc2ccc(C(F)(F)F)cc2)Oc2ccc(NC(=O)C3CCCCC3)cc2C1=O	.	-	.	.	.	.	.
COc1cc(C(=O)NNC(=O)c2cc(S(=O)(=O)N(C)C)ccc2N2CCCC2)cc(OC)c1OC	-	-	-	.	-	.	.
CCC(=O)Nc1cc(C(=O)O)ccc1Sc1ccc(C)cc1	-	-	-	-	-	-	.
Oc1cccc(O)c1O	-	-	-	61.6	-	-	-
COc1cccc(-c2nc(-c3ccc4c(c3)-c3ccccc3S4(=O)=O)c(-c3ccccc3)[nH]2)c1OC	-	-	-	-	-	-	.
COc1ccc(-n2nc(C(=O)NCC3CCCO3)c3ccccc3c2=O)cc1 (stereo not given)	-	-	-	-	-	-	.
Cc1c(NC(=O)C(C)OC(=O)c2sc3ccccc3c2Cl)c(=O)n(-c2ccccc2)n1C (stereo not given)	-	-	-	-	-	-	.
CN(C)c1ccc(NC(=O)Oc2ccccc2)cc1	-	-	-	39.5	-	-	-
CCN1CCN(C2=C(NS(=O)(=O)c3ccccc3)C(=O)c3ccccc3C2=O)CC1	-	-	-	49	-	-	38
COc1ccc(C(O)P(=O)(OCC(C)C)OCC(C)C)c(OC)c1 (stereo not given)	-	-	-	-	-	-	.
CCN(CC)c1ccc(N=C2C(=O)Nc3ccccc32)cc1	-	-	-	85.0	-	-	-
COc1ccccc1-c1nnc(NC(=O)C(C)SC2=NCCS2)s1 (stereo not given)	-	-	-	48.2	-	-	61.8
CCOc1ccc(C)cc1S(=O)(=O)n1cnc2ccccc21	-	-	-	-	-	-	.
Oc1ccc(Br)cc1CNc1cccc2cccnc12	-	-	-	46	-	-	-
